Data on 28 compounds can be found in PubChem BioAssay (NCATS).

The structures appear in SMILES notation. Records with an inconclusive call do not appear. Calls of active or inactive are those of the source. The call rests on the fitted dose curve; in most records, active means well fitted curve in the direction sought with a large enough effect; inconclusive means small, poorly fitted or top-dose-only effect, or another doubt; inactive means no such curve, though single readings can be large; an effect the other way counts as inactive or inconclusive.

Assay [1] concerns the target Glutathione peroxidase 1 (Homo sapiens) (UniProt P07203). The assay is described as follows: Primary qHTS Assay for Inhibitors of Recombinant Selenoprotein Glutathione Peroxidase 1 (GPX1) (AID 1845191). Further: nearly all actives have a fitted effect of over 65% in size. Put shortly:
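GR-coupled assay: compounds preincubated 30 min at room temperature with GPX1, then reaction started with CHP; final 10 nM GPX1, 1 mM GSH, 0.5 mM CHP, 0.5 mM NADPH, 100 nM GR, 0.01% BSA, pH 7.5 Tris buffer. NADPH fluorescence (340/450 nm) read at 0 and 15 min.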
On the technique in general: In qHTS, concentration-response curves come from the screen itself.

In assay [2] the target is Phospholipid hydroperoxide glutathione peroxidase GPX4 (Homo sapiens) (UniProt P36969). In words: Primary qHTS Assay for Inhibitors of Recombinant Selenoprotein Glutathione Peroxidase 4 (GPX4) (AID 1845192). Further: nearly all actives have a fitted effect of over 65% in size. On activity change, negative = inhibition: series mostly up to about 50 µM; on the % scale 0 is the no-effect control and ±100 the full control effect. Put shortly:
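GR-coupled assay: recombinant GPX4 preincubated 30 min with compound at room temperature; final 200 nM GPX4, 1 mM GSH, 0.5 mM cumene hydroperoxide, 0.5 mM NADPH, 100 nM GR, 0.01% BSA, pH 7.5 Tris. NADPH fluorescence (340/450 nm) read at 0 and 15 min.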

Assay [3] can be described thus: Quantitative High-Throughput drug screen in 47 multiple myeloma cell lines against the NCATS MIPE library collection: EJM_DSMZ cell viability assay (AID 1918926; further: nearly all actives have a fitted effect of over 30% in size; further: potency means the concentration at half of the fitted maximal effect). In short, it runs like this:
(§1)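 CellTiter-Glo ATP luminescence gave viability after 48 h compound treatment at 37C of 500 multiple myeloma cells per well. Normalisation used DMSO-only wells as 100% and media-only wells as 0% viability; primary qHTS of approved and investigational drugs.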

A short description of assay [4]: Quantitative High-Throughput drug screen in 47 multiple myeloma cell lines against the NCATS MIPE library collection: Delta47_JCRB cell viability assay (AID 1918925; further: nearly all actives have a fitted effect of over 45% in size; further: potency means the concentration at half of the fitted maximal effect). In short, it runs like this: as §1
Assay [5] in a line: Quantitative High-Throughput drug screen in 47 multiple myeloma cell lines against the NCATS MIPE library collection: AMO1_DSMZ cell viability assay (AID 1918927; further: nearly all actives have a fitted effect of over 30% in size; further: potency means the concentration at half of the fitted maximal effect). In short, it runs like this:
as §1

Assay [6] in a line: Quantitative High-Throughput drug screen in 47 multiple myeloma cell lines against the NCATS MIPE library collection: FR4_PLB cell viability assay (AID 1918924; further: nearly all actives have a fitted effect of over 35% in size; further: potency means the concentration at half of the fitted maximal effect). In short, it runs like this:
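Inhibition of cell viability is measured here. Each line was plated at 500 cells per well, treated with MIPE 4.0 drugs, kept 48 hours at 37C, then assayed for ATP content by CellTiter-Glo luminescence.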

Phospholipid hydroperoxide glutathione peroxidase GPX4 (Homo sapiens), sequence (P36969 whole entry, looked up): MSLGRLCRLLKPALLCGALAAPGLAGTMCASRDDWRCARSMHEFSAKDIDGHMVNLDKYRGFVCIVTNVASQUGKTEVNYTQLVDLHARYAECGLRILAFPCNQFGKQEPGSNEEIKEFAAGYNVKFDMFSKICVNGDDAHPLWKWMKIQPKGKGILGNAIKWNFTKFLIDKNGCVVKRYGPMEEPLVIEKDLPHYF
Glutathione peroxidase 1 (Homo sapiens), sequence (P07203 whole entry, looked up): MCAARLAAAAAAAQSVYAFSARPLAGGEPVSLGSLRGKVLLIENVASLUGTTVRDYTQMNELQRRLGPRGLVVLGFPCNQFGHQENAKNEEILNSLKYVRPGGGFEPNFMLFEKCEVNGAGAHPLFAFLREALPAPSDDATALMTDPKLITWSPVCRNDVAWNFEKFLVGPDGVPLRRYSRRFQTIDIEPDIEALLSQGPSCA

For the compound `CN1CCCC(n2nc(Cc3ccc(Cl)cc3)c3ccccc3c2=O)CC1` (configuration not stated), the Potency entry in assay [1] and in assay [2] was “inactive” each time. Further, the Potency in assay [3] was 1.05 µM (active).

As to `CC[C@H](NC(C)C)[C@H](O)c1ccc(O)c2[nH]c(=O)ccc12`, the Potency result in assay [1], in assay [2], in assay [4], in assay [3] and in assay [5] was “inactive” each time.

`N[C@@H](C(=O)N[C@@H]1C(=O)N2C(C(=O)O)=C(Cl)CS[C@H]12)c1ccccc1`: the activity change, negative = inhibition in assay [2] was 3.64% [at 9.73 µM] (inactive). For the same compound, the Potency result in assay [4], in assay [3] and in assay [5] was “inactive” in each case.

Turning to `CC(C)OC(=O)OCOP(=O)(CO[C@H](C)Cn1cnc2c(N)ncnc21)OCOC(=O)OC(C)C`, the Potency entry in assay [1] and in assay [2] was “inactive” each time. Besides, the Potency in assay [5] was 20.9 µM (active).

As for `O=NN(CCCl)C(=O)NC1CCCCC1`, the Potency entry in assay [1], in assay [2], in assay [3] and in assay [5] was “inactive” in each case.

As to `CC(=O)CC(c1ccccc1)c1c(O)c2ccccc2oc1=O` (configuration not stated), the Potency result in assay [1], in assay [2] and in assay [3] was “inactive” in each case.

As to `CNNCc1ccc(C(=O)NC(C)C)cc1`, the Potency entry in assay [1], in assay [2], in assay [3] and in assay [5] was “inactive” each time.

Turning to `CC1=CC(=O)c2ccccc2C1=O`, in assay [2], the Potency entry was “inactive”. In addition, the Potency in assay [6] is 26.4 µM (active); in assay [4], 16.6 µM (active); in assay [3], 20.9 µM (active).

Turning to `C#CCN[C@@H]1CCc2ccccc21`, the Potency entry in assay [1], in assay [2], in assay [4] and in assay [5] was “inactive” in each case.

As to `CO[C@@]12[C@H](COC(N)=O)C3=C(C(=O)C(C)=C(N)C3=O)N1C[C@@H]1N[C@@H]12`, the Potency result in assay [1], in assay [2] and in assay [5] was “inactive” each time. In assay [4], the Potency was 23.5 µM (active).

As to `CCn1cc(C(=O)O)c(=O)c2cc(F)c(N3CCNCC3)cc21`, the Potency entry in assay [1], in assay [6], in assay [4] and in assay [5] was “inactive” throughout.

As to `Cn1c(=O)c2c(ncn2CC(O)CO)n(C)c1=O` (configuration not stated), the Potency result in assay [1], in assay [2], in assay [4], in assay [3] and in assay [5] was “inactive” in each case.

As to `CC(=O)[C@H]1CC[C@H]2[C@@H]3CCC4=CC(=O)CC[C@]4(C)[C@H]3CC[C@]12C`, the Potency result in assay [1], in assay [2], in assay [4] and in assay [5] was “inactive” in each case.

Take `C[C@]12C=CC(=O)C=C1CC[C@@H]1[C@@H]2C(=O)C[C@@]2(C)[C@H]1CC[C@]2(O)C(=O)CO`: the Potency result in assay [1], in assay [2], in assay [3] and in assay [5] was “inactive” in each case.

For `OC(Cn1cncn1)(Cn1cncn1)c1ccc(F)cc1F`, the Potency result in assay [1], in assay [2] and in assay [3] was “inactive” throughout. Also, in assay [5], the Potency was 0.0418 µM (active).

`Oc1c(Cl)cc(Cl)c2cccnc12`: the Potency entry in assay [1] and in assay [2] was “inactive” in each case. Also, the Potency in assay [4] is 23.5 µM (active); in assay [3], 6.62 µM (active); in assay [5], 10.5 µM (active).

For `Nc1ccc(S(=O)(=O)Nc2ccccn2)cc1`, the Potency entry in assay [1], in assay [2], in assay [3] and in assay [5] was “inactive” throughout.

For `CC(=O)[C@H]1CC[C@H]2[C@@H]3CC=C4C[C@@H](O)CC[C@]4(C)[C@H]3CC[C@]12C`, the Potency result in assay [1], in assay [2], in assay [4] and in assay [5] was “inactive” in each case.

In the case of `S=P(N1CC1)(N1CC1)N1CC1`, the Potency entry in assay [1] and in assay [3] was “inactive” each time. In addition, the outcome in assay [2] is “inactive [at 0.409 µM]”.

For the compound `CCOC(=O)c1ccc(C#Cc2ccc3c(c2)C(C)(C)CCS3)nc1`, the Potency result in assay [1], in assay [2] and in assay [5] was “inactive” each time.

On to `N[C@@H](Cc1ccc(O)c(O)c1)C(=O)O`, for which the Potency entry in assay [1], in assay [2] and in assay [3] was “inactive” in each case.

In the case of `CCC(=O)O[C@]1(C(=O)CCl)[C@@H](C)C[C@H]2[C@@H]3CCC4=CC(=O)C=C[C@]4(C)[C@@]3(F)[C@@H](O)C[C@@]21C`, the Potency entry in assay [1], in assay [2] and in assay [3] was “inactive” in each case.

As to `COc1c(N2CCNC(C)C2)c(F)cc2c(=O)c(C(=O)O)cn(C3CC3)c12` (configuration not stated), the Potency entry in assay [1], in assay [2], in assay [3] and in assay [5] was “inactive” throughout.

`NC(=O)N1c2ccccc2CC(=O)c2ccccc21`: the Potency result in assay [2], in assay [6], in assay [4] and in assay [5] was “inactive” each time.

In the case of `O=C(O)c1ccc(-n2nc(-c3ccccc3O)nc2-c2ccccc2O)cc1`, the Potency result in assay [1] and in assay [2] was “inactive” throughout. In addition, in assay [5], the Potency was 29.6 µM (active).

As for `C[C@@H]1CN(c2c(F)c(N)c3c(=O)c(C(=O)O)cn(C4CC4)c3c2F)C[C@H](C)N1`, the Potency result in assay [1], in assay [2], in assay [3] and in assay [5] was “inactive” each time.

Consider `CN(Cc1cc(Br)cc(Br)c1N)C1CCCCC1`, for which the Potency entry in assay [1], in assay [2], in assay [4] and in assay [5] was “inactive” in each case.

As for `COc1ccc(C(=O)CC(=O)c2ccc(C(C)(C)C)cc2)cc1`, the Potency entry in assay [1] and in assay [2] was “inactive” throughout. Moreover, the Potency was 1.48 µM (active) in assay [3] and 1.87 µM (active) in assay [5].
